Experiment [1] relates to CLZ3 (HCA2 human fibroblast dual HR-NHEJ reporter). Nature of the experiment: NHEJ repair efficiency (GFP+ cells) relative to control (log10 fold); higher = more non-homologous end joining. To be noted: 5 µM; doxycycline 0.5 ug/mL.
The test system is the same in experiment [2]. Nature of the experiment: HR repair efficiency (tdTomato+ cells) relative to control (log10 fold); higher = more homologous recombination. To be noted: 5 µM; doxycycline 0.5 ug/mL.

The text below walks through data of the supplement of paper PMC7380943.

Molecules are shown by their SMILES. Structures can show the parent of a compound that is named as a salt.
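For HR repair efficiency (tdTomato+ cells) relative to control in this document: compound given one day before doxycycline, which switches on I-SceI endonuclease expression to create double-strand breaks within the integrated reporter.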
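For NHEJ repair efficiency (GFP+ cells) relative to control in this document: compound given one day ahead of doxycycline, which switches on I-SceI endonuclease to cut the chromosomally integrated reporter and create DSBs.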

With `COc1ccc2c(c1O)-c1c(O)c(OC)cc3c1[C@H](C2)[N+](C)(C)CC3` [Magnoflorine hydrochloride], in experiment [1], the “NHEJ repair efficiency (log10)” value was -0.0605. In addition, in experiment [2], the “HR repair efficiency (log10)” value is -0.0478.
The matching figures for `O=C(/C=C/c1ccc(O)cc1)OC[C@H]1O[C@@H](Oc2c(-c3ccc(O)cc3)oc3cc(O)cc(O)c3c2=O)[C@H](O)[C@@H](O)[C@@H]1O` [Tiliroside]: -0.00145 and -0.0226.
Taken in the same sequence, the figures for `O=C(/C=C/c1ccc(O)c(O)c1/C=C/c1ccc(O)c(O)c1)O[C@H](Cc1ccc(O)c(O)c1)C(=O)O` [Salvianolic Acid A] were 0.0713 and 0.0119.
Turning to `O=Cc1ccc(CO)o1` [5-Hydroxymethylfurfural], the “NHEJ repair efficiency (log10)” value in experiment [1] was -0.214. Besides, in experiment [2], the “HR repair efficiency (log10)” value amounted to 0.0126.
The matching figures for `COC(=O)C1=CO[C@@H](O[C@@H]2O[C@H](CO)[C@@H](O)[C@H](O)[C@H]2O)[C@H]2[C@@H]1[C@H](O)C[C@]2(C)O` [Shanzhiside methylester]: 0.193 and 0.314.
The matching figures for `C[C@@H]1O[C@@H](O[C@H]2[C@H](Oc3cc(O)c4c(c3)O[C@H](c3ccc(O)cc3)CC4=O)O[C@H](CO)[C@@H](O)[C@@H]2O)[C@H](O)[C@H](O)[C@H]1O` [Naringin]: -0.127 and -0.0146.
The matching figures for `COc1ccc(C=O)c(O)c1` [4-Methoxysalicylaldehyde]: 0.00827 and -0.0885.
`CC(=O)OC1CC23CC(C)(O)C(CCC2C(C)(O)C2C4OC4C(C)(C)C12O)C3O` (centres undefined) [Rhodojaponin Ii]: the “NHEJ repair efficiency (log10)” value in experiment [1] is -0.0128. Besides, the “HR repair efficiency (log10)” value in experiment [2] was -0.000636.
The matching figures for `C[C@@H]1[C@H]2[C@H](O[C@@H]3O[C@H](CO)[C@@H](O)[C@H](O)[C@H]3O)OC=C(C(=O)O)[C@H]2C[C@@H]1O` [Loganic Acid]: 0.0621 and 0.135.
For the compound `Oc1cc(O)c2c(c1)O[C@H](c1ccc(O)c(O)c1)[C@H](O)[C@H]2c1c(O)cc(O)c2c1O[C@H](c1ccc(O)c(O)c1)[C@H](O)C2` [Procyanidin B2], in experiment [1], the “NHEJ repair efficiency (log10)” value turned out to be 0.092. Moreover, in experiment [2], the “HR repair efficiency (log10)” value was -0.122.
Taken in the same sequence, the figures for `O=c1cc(-c2ccccc2)oc2cc(O)cc(O)c12` [Chrysin] were 0.01 and -0.15.
`COC(=O)C1=CO[C@@H](O[C@@H]2O[C@H](CO)[C@@H](O)[C@H](O)[C@H]2O)[C@@H]2[C@@]3(C)O[C@H]3[C@@H](O)[C@]12O` [Sesamoside]: the “NHEJ repair efficiency (log10)” value in experiment [1] was -0.0395. In experiment [2], the “HR repair efficiency (log10)” value is -0.1.
As to `C=C(C)[C@@H]1CC[C@]2(C(=O)O[C@@H]3O[C@H](CO[C@@H]4O[C@H](CO)[C@@H](O[C@@H]5O[C@@H](C)[C@H](O)[C@@H](O)[C@H]5O)[C@H](O)[C@H]4O)[C@@H](O)[C@H](O)[C@H]3O)CC[C@]3(C)[C@H](CC[C@@H]4[C@@]5(C)CC[C@H](O[C@@H]6OC[C@H](O)[C@H](O)[C@H]6O[C@@H]6O[C@@H](C)[C@H](O)[C@@H](O)[C@H]6O)[C@@](C)(CO)[C@@H]5CC[C@]43C)[C@@H]12` [Anemoside B4], the “NHEJ repair efficiency (log10)” value in experiment [1] is -0.0464. In experiment [2], the “HR repair efficiency (log10)” value turned out to be 0.0526.
As to `COc1cc([C@@H]2Oc3c(O)cc([C@H]4Oc5cc(O)cc(O)c5C(=O)[C@@H]4O)cc3[C@H]2CO)ccc1O` [Silicristin], in experiment [1], the “NHEJ repair efficiency (log10)” value was -0.0735. In addition, the “HR repair efficiency (log10)” value in experiment [2] amounted to 0.068.
Taken in the same sequence, the figures for `C/C=C(/C)C(=O)O[C@@H]1[C@H](OC(C)=O)c2c(ccc3ccc(=O)oc23)OC1(C)C` [Praeruptorin A] were -0.00436 and -0.0186.
As for `C=C1CCC[C@]2(C)C[C@]3(O)OC(=O)C(C)=C3C[C@@H]12` [Atractylenolide Iii], the “NHEJ repair efficiency (log10)” value in experiment [1] worked out at 0.00444. For the same compound, in experiment [2], the “HR repair efficiency (log10)” value worked out at 0.0542.
The matching figures for `COc1ccc(-c2oc3c(CC=C(C)C)c(O[C@@H]4O[C@H](CO)[C@@H](O)[C@H](O)[C@H]4O)cc(O)c3c(=O)c2O[C@@H]2O[C@@H](C)[C@H](O)[C@@H](O)[C@H]2O[C@@H]2OC[C@@H](O)[C@H](O)[C@H]2O)cc1` [Epimedin B]: -0.0634 and -0.0516.
The matching figures for `C=C[C@@H]1[C@@H](O[C@@H]2O[C@H](CO)[C@@H](O)[C@H](O)[C@H]2O)OC=C(C(=O)OC)[C@@H]1CCOC(=O)c1cc(O)c(O)c(O)c1` [Cornuside I]: -0.0558 and 0.0608.
Taken in the same sequence, the figures for `C=C[C@@H]1CNC(=S)O1` [Epigoitrin] were 0.17 and 0.212.
As for `C[C@H](N)C(=O)O` [Alanine], the “NHEJ repair efficiency (log10)” value in experiment [1] was found to be 0.113. For the same compound, the “HR repair efficiency (log10)” value in experiment [2] was -0.14.
Taken in the same sequence, the figures for `C/C1=C/CC[C@H](C)C(=O)C[C@@H](C(C)C)C(=O)C1` [Curdione] were -0.0258 and 0.0177.
Turning to `COc1cc(O)c2c(=O)c(O[C@@H]3O[C@H](CO)[C@@H](O)[C@H](O)[C@H]3O)c(-c3ccc(O[C@@H]4O[C@H](CO)[C@@H](O)[C@H](O)[C@H]4O)cc3)oc2c1` [Complanatoside], the “NHEJ repair efficiency (log10)” value in experiment [1] is -0.0413. In experiment [2], the “HR repair efficiency (log10)” value was -0.0658.
